Source: PubChem (National Center for Advancing Translational Sciences (NCATS))
Nrf2 inh – Nrf2 qHTS screen for inhibitors; A549 ARE-Fluc reporter, luciferase luminescence, 18-24 h; Potency, µM (series often up to 46 µM), inactives show at the top dose activity change, negative = inhibition, usual class: inhibitors; actives 2.1% (n = 360,000); AID 504444, 2011; also: % is scaled to controls: 0 for no effect and ±100 for the full control effect; nearly all actives have a fitted effect of over 60% in size
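Two sequential reads on A549 ARE_Fluc cells exposed to compound for 18-24 h: a CellTiter-Fluor fluorescence read for viability, then a luciferase luminescence read for Nrf2/ARE activity.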
Nrf2 activator – qHTS of Nrf2 Activators | AID 624171, 2012 | Potency, µM (series often up to 46.1 µM), inactives show at the top dose activation, actives largely listed as activators | AREc32 ARE-luciferase reporter (MCF7-derived line), luminescence, 24 h | actives 0.31% (n = 410,000); also: % of control where 0% means no effect; nearly all actives have a fitted effect of over 65% in size
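Luciferase luminescence (Steady-Glo, 30 min at room temperature) served as the read-out of ARE activation in AREc32 cells treated with compounds for 24 hr at 37 deg C.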
A549 tox-1 – Nrf2 qHTS screen for inhibitors: counterscreen for cytotoxicity | A549 ARE-Fluc cells, CellTiter-Fluor viability, 18-24 h | Potency, µM (highest dose often 46 µM), inactives show top-dose activity change, negative = cytotoxicity, most hits filed as inhibitors | actives 0.16% (n = 390,000) | AID 504648, 2011; also: % is scaled to controls: 0 for no effect and ±100 for the full control effect
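Cytotoxicity counterscreen: CellTiter-Fluor fluorescence was measured in A549 ARE_Fluc cells after 18-24 h of compound exposure in a concentration series. The subsequent BugLite luminescent read reports ARE-luciferase activity.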
Pin1 inhibitor – qHTS Assay to Find Inhibitors of Pin1; Pin1 FP peptide displacement, HiFluor488, 10 min; actives 0.009% (n = 390,000); Potency, µM (top dose mostly 115 µM), inactives show at the highest dose activity, negative = inhibition, most hits filed as inhibitors; active = well fitted inhibition curve with a large enough effect in the polarisation, with a control signal flat, not every such curve was filed as active; inconclusive = small, poorly fitted or top-dose-only effect, or effect the other way, or a change in a side signal; inactive = no such curve, though single readings can be large or run the other way; the % refers to the polarisation; also: % is scaled to controls: 0 for no effect and ±100 for the full control effect
Target sequence (Q13526 whole entry, looked up): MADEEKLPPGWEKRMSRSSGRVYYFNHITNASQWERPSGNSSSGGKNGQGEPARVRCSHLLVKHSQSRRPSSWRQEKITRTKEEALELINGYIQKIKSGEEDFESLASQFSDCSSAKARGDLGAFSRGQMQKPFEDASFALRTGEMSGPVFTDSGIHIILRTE
FLuc enzyme inh – Nrf2 qHTS screen for inhibitors: Purified Fluc Biochemical Counterscreen for Hit Validation; shares compounds with Nrf2 inh; purified firefly luciferase, luminescence inhibition; Potency, µM (highest dose often 57.5 µM), inactives show at the highest dose activity change, negative = inhibition, hits mostly inhibitors; actives 4% (n = 1,400); AID 720522, 2013; also: % is scaled to controls: 0 for no effect and ±100 for the full control effect; nearly all actives have a fitted effect of over 65% in size
Target sequence (P08659 whole entry, looked up): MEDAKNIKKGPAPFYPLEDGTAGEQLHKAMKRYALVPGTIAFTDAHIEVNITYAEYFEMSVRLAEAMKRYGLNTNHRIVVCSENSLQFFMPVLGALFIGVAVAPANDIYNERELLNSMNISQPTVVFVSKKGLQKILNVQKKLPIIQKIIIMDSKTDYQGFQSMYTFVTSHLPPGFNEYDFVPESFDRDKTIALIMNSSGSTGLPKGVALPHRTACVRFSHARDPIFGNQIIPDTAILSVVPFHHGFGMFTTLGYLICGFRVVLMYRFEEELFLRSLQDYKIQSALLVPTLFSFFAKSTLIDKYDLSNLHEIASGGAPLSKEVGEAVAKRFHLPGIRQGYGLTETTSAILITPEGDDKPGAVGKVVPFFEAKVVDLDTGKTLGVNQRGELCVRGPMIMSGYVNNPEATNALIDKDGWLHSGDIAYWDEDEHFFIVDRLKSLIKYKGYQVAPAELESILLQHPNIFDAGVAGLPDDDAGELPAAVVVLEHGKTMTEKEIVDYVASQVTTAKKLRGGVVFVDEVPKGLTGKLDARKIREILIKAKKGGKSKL
A549 tox-2 – Nrf2 qHTS screen for inhibitors: A549 ARE-Fluc Cytotoxicity Counterscreen for Hit Validation; actives 2% (n = 1,400); AID 720523, 2013; shares compounds with Nrf2 inh; Potency, µM (doses to about 46.1 µM), for inactives: top-dose activity change, negative = cytotoxicity, most hits filed as inhibitors; A549 ARE-Fluc cells, cytotoxicity counterscreen;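 also: cells exposed to compounds for 18 to 24 hours; % is scaled to controls: 0 for no effect and ±100 for the full control effect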
Nrf2 ARE inh – Nrf2 qHTS screen for inhibitors: Nrf2 A549 ARE-Fluc Confirmation Assay for Hit Validation | shares compounds with Nrf2 inh | A549 ARE-firefly luciferase reporter, luminescence | Potency, µM (doses to about 46.1 µM), for the others: top-dose activity change, negative = inhibition, hits mostly inhibitors | actives 74% (n = 1,400) | AID 720524, 2013; also: % is scaled to controls: 0 for no effect and ±100 for the full control effect; nearly all actives have a fitted effect of over 65% in size
* = called active by the depositor. Most compounds without a hit are left out; they make up all but 2.2% or so of the library. Unless noted, calls follow the shape of the dose curve; as a rule, active = well fitted curve in the direction sought with a large enough effect; inconclusive = small, poorly fitted or top-dose-only effect, or another doubt; inactive = no such curve, though single readings can be large; an effect the other way counts as inactive or inconclusive. Potency is read from the fitted curve at half-maximal effect.

`CS(=O)(=O)c1ncc(Cl)c(C(=O)N2CCN(c3cccc(Cl)c3)CC2)n1` gave Nrf2 inh 7.31µM*, Nrf2 activator -5.6%, A549 tox-1 18.4µM* and Pin1 inhibitor 7.5%.
Screening CC1CC2(C)C(=CC1=O)CCC1C2C(O)CC2(C)C1CCC2(O)C(=O)CO (stereo not drawn) returned Nrf2 inh 0.116µM*, Nrf2 activator -0.5%, A549 tox-1 1.0%, Pin1 inhibitor -3.2%, FLuc enzyme inh 3.0%, A549 tox-2 -4.7% and Nrf2 ARE inh 0.184µM*.
Screening COc1ccc(C(=O)N(Cc2ccco2)Cc2cccs2)cc1 returned Nrf2 inh -16.6%, A549 tox-1 -1.7% and Pin1 inhibitor -12.6%.
COc1ccc(/C=N/NS(=O)(=O)c2ccccc2)cc1OC(=O)c1ccc(C)cc1 was read as Nrf2 inh 9.2µM*, Nrf2 activator -2.9%, A549 tox-1 -8.6%, Pin1 inhibitor 10.2%, FLuc enzyme inh 1.1%, A549 tox-2 -0.7% and Nrf2 ARE inh 7.31µM*.
`O=C(N/N=C(\Cc1ncc[nH]1)c1ccccc1)c1cccnc1` gave Nrf2 inh 2.31µM*, Nrf2 activator 2.2%, A549 tox-1 -15.9%, Pin1 inhibitor -6.2%, FLuc enzyme inh -1.6%, A549 tox-2 -11.0% and Nrf2 ARE inh 8.2µM*.
Screening CCc1ccccc1NC(=O)Cn1nnc(C(=O)NCc2ccco2)c1N returned Nrf2 inh 8.4%, Nrf2 activator -0.5%, A549 tox-1 -7.8% and Pin1 inhibitor -8.5%.
`COC(=O)c1ccc(C2NC(=S)N(c3ccccc3)C(C)=C2C(=O)Nc2ccccc2OC)cc1` (stereo not drawn) gave Nrf2 inh inconclusive, Nrf2 activator 0.5% and Pin1 inhibitor 8.7%.
Screening CCCNS(=O)(=O)c1cccc(C(=O)NC2CCCc3ccccc32)c1 (stereo not drawn) returned Nrf2 inh 16.4µM*, Nrf2 activator 2.1%, A549 tox-1 inconclusive and Pin1 inhibitor -0.2%.
For Cc1nn(C2CCS(=O)(=O)C2)c(Cl)c1/C=C/C(=O)OCC(=O)c1c[nH]c2ccccc12 (stereo not drawn) the results were Nrf2 inh inconclusive, Nrf2 activator 10.3%, A549 tox-1 inconclusive and Pin1 inhibitor 21.1%.
`Cc1cccc(NCc2ccc(O)c3ncccc23)c1C` gave Nrf2 inh -7.2%, Nrf2 activator 3.5%, A549 tox-1 -2.3% and Pin1 inhibitor 1.9%.
`CC(=O)c1ccc(Nc2nc3c(S(=O)(=O)c4ccccc4)nnn3c3ccc(Cl)cc23)cc1` gave Nrf2 inh 1.9%, Nrf2 activator -0.5%, A549 tox-1 -1.1% and Pin1 inhibitor 54.1%.
For CC1CCN(S(=O)(=O)c2ccc3c(ccn3CC(=O)NCc3ccc(N(C)C)cc3)c2)CC1 the results were Nrf2 inh 0.5%, Nrf2 activator 3.3%, A549 tox-1 3.4% and Pin1 inhibitor 13.9%.
Cc1ccc(F)cc1CNC(=O)c1cc(COc2ccc3ncccc3c2)on1 was read as Nrf2 inh inconclusive, Nrf2 activator 2.1%, A549 tox-1 1.7% and Pin1 inhibitor 33.6%.
Screening C[C@H]1C[C@H]2[C@@H]3CCC4=CC(=O)C=C[C@]4(C)[C@@]3(F)[C@@H](O)C[C@]2(C)[C@@]1(O)C(=O)CO returned Nrf2 inh 0.0164µM*, Nrf2 activator -0.9%, A549 tox-1 -12.3%, Pin1 inhibitor 5.4%, FLuc enzyme inh -1.3%, A549 tox-2 -8.3% and Nrf2 ARE inh 0.0052µM*.
Screening COc1cc(C(=O)N/N=C/c2ccc(OC(=O)c3ccccc3Cl)c(OC)c2)ccc1O returned Nrf2 inh 1.46µM*, Nrf2 activator 3.2%, A549 tox-1 -1.6%, Pin1 inhibitor 5.3%, FLuc enzyme inh 0.536µM*, A549 tox-2 2.3% and Nrf2 ARE inh 0.92µM*.
C=C(Cl)COc1cc(C)cc2oc(=O)cc(CC)c12 was read as Nrf2 inh 9.5%, Nrf2 activator 0.1%, A549 tox-1 18.6% and Pin1 inhibitor 0.3%.
Screening Cc1cccc([S+](=O)([O-])NC2CCN(C#N)CC2)c1 returned Nrf2 inh 12.5%, A549 tox-1 -1.1% and Pin1 inhibitor -0.2%.
Cc1cccc(Cn2cccc2CNS(=O)(=O)c2ccccc2F)c1 was read as Nrf2 activator 0.6%, A549 tox-1 -0.2% and Pin1 inhibitor 0.7%.
CC(=O)OCC(=O)[C@@]1(O)CC[C@H]2[C@@H]3CCC4=CC(=O)CC[C@]4(C)[C@H]3[C@@H](O)C[C@@]21C was read as Nrf2 inh 0.0411µM*, Nrf2 activator -0.8%, A549 tox-1 -8.8%, Pin1 inhibitor -0.9%, FLuc enzyme inh 2.1%, A549 tox-2 -1.7% and Nrf2 ARE inh 0.0731µM*.
For Cc1occc1C(=O)N/N=C/c1ccc(-c2ccccc2)cc1 the results were Nrf2 inh inconclusive, Nrf2 activator -1.2%, A549 tox-1 0.9% and Pin1 inhibitor inconclusive.
For O=C(NCc1cccc(Cl)c1)c1cc(COc2ccc3ncccc3c2)on1 the results were Nrf2 inh 10.3µM*, Nrf2 activator 4.4%, A549 tox-1 -26.1% and Pin1 inhibitor 24.1%.
COc1ccc(CN2C(=O)N(c3ccccc3)C(=O)C2c2ccccc2)cc1COc1ccc(NC(C)=O)cc1 (stereo not drawn) was read as Nrf2 inh -21.5%, A549 tox-1 -1.2% and Pin1 inhibitor -3.8%.
For CC1CCCCN1S(=O)(=O)c1ccc(C(=O)Nc2nnc(-c3ccccc3Cl)o2)cc1 (stereo not drawn) the results were Nrf2 inh 5.17µM*, Nrf2 activator -0.1%, A549 tox-1 inconclusive, Pin1 inhibitor 27.0%, FLuc enzyme inh -2.4%, A549 tox-2 inconclusive and Nrf2 ARE inh 6.51µM*.
CCN1CCN(C(=S)c2ccc(-c3ccccc3)cc2)CC1 was read as Nrf2 inh 5.17µM*, Nrf2 activator -1.7%, A549 tox-1 -1.0%, Pin1 inhibitor 0.5%, FLuc enzyme inh inconclusive, A549 tox-2 -1.5% and Nrf2 ARE inh 6.51µM*.
For O=NNc1nc2ccccc2n1Cc1ccccc1 the results were Nrf2 inh 6.51µM*, Nrf2 activator 0.2%, A549 tox-1 inconclusive, Pin1 inhibitor 7.9%, FLuc enzyme inh -20.0%, A549 tox-2 -24.2% and Nrf2 ARE inh 6.51µM*.
